Experimental findings from the supplement of paper PMC6279402 are described below.

± gives the standard deviation of the averaged measurements.

In this assay the test system is A549. As to the kind of experiment: relative viability (normalised to negative control = 1, bortezomib = 0) (fraction); higher = less cytotoxic. Particulars: inflammatory serum-free RHB-A with cytokines + LPS, 5 d + 24 h CellTiter-Blue. How it is done: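 A549 KRAS-mutant NSCLC cells, pre-treated 5 µM GSK126 or vehicle (DMSO), were seeded at 250 cells/well in 384-well plates in serum-free RHB-A medium with inflammatory cytokines/LPS and treated with Selleck kinase inhibitor and NCI oncology compounds at 30 or 300 nM in triplicate, refreshed at 48 h. Viability was read by CellTiter-Blue after 5 d plus 24 h and normalised per plate with cellHTS2 (mean of bortezomib positive control = 0, mean of negative control = 1).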
(In general: Resazurin is reduced to fluorescent resorufin, in cell work by metabolically active cells.)

Where [1] appears, read: compound 30 nM, GSK126 pretreatment: 5 uM GSK126.
The mark [2] stands for this setting: compound 30 nM, GSK126 pretreatment: none (vehicle).
Where [3] appears, read: compound 300 nM, GSK126 pretreatment: 5 uM GSK126.
Setting [4] is: compound 300 nM, GSK126 pretreatment: none (vehicle).

Turning to `Nc1nc(N)c2nc(-c3cccc(O)c3)c(-c3cccc(O)c3)nc2n1`, the relative viability was 0.719 ± 0.028 under setting [1], 0.683 ± 0.014 under setting [2], 0.664 ± 0.14 under setting [3] and 0.776 ± 0.075 under setting [4].

For `O=C(Cc1ccc(-c2ccc(OCCN3CCOCC3)cc2)cn1)NCc1ccccc1`, the relative viability came out at 0.319 ± 0.065 under setting [1], 0.211 ± 0.026 under setting [2], 0.388 ± 0.049 under setting [3] and 0.248 ± 0.05 under setting [4].

For `Fc1cc(-c2cccc3ncc(-c4cnn(C5CCNCC5)c4)nc23)cc(F)c1CN1CCOCC1`, the relative viability amounted to 0.927 ± 0.076 under setting [1], 0.889 ± 0.13 under setting [2], 1.11 ± 0.12 under setting [3] and 1.05 ± 0.15 under setting [4].

As to `c1ccc2c(-c3cnn4cc(-c5ccc(N6CCNCC6)cc5)cnc34)ccnc2c1`, the relative viability under setting [1] was determined as 1.01 ± 0.16, the relative viability under setting [2] turned out to be 0.961 ± 0.15, the relative viability under setting [3] stood at 1.1 ± 0.067 and the relative viability under setting [4] was determined as 1.13 ± 0.093.

In the case of `O=NN(CCCl)C(=O)NCCCl` [Carmustine], the relative viability runs as follows: under setting [1], 0.852 ± 0.1; under setting [2], 0.858 ± 0.13; under setting [3], 0.894 ± 0.046; under setting [4], 0.955 ± 0.072.

`COc1cc2ncnc(Nc3cccc(Br)c3)c2cc1OC`: the relative viability worked out at 0.996 ± 0.044 under setting [1], 0.976 ± 0.048 under setting [2], 0.537 ± 0.17 under setting [3] and 0.701 ± 0.086 under setting [4].

`CC[C@@H]1C(=O)N(C)c2cnc(Nc3ccc(C(=O)NC4CCN(C)CC4)cc3OC)nc2N1C1CCCC1`: the relative viability under setting [1] is 0.451 ± 0.03, the relative viability under setting [2] was found to be 0.362 ± 0.021, the relative viability under setting [3] is 0.212 ± 0.04 and the relative viability under setting [4] was found to be 0.215 ± 0.02.

On to `Nc1nc2[nH]cc(CCc3ccc(C(=O)N[C@@H](CCC(=O)O)C(=O)O)cc3)c2c(=O)[nH]1` [Pemetrexed; Pemetrexed Disodium], for which the relative viability by setting is: under setting [1], 0.89 ± 0.07; under setting [2], 0.88 ± 0.078; under setting [3], 0.829 ± 0.1; under setting [4], 0.879 ± 0.095.

Turning to `S=C(NCc1ccc2c(c1)OCO2)N1CCN(c2ncnc3c2oc2ccccc23)CC1` [Amuvatinib (MP-470); MP-470], the relative viability came out at 0.861 ± 0.067 under setting [1], 0.848 ± 0.057 under setting [2], 0.917 ± 0.15 under setting [3] and 1.07 ± 0.072 under setting [4].

For the molecule `Cc1cc(C(C)Nc2ccccc2)c2nc(N3CCOCC3)cc(=O)n2c1` (stereo not given), the relative viability under setting [1] was 0.763 ± 0.083, the relative viability under setting [2] stood at 0.782 ± 0.067, the relative viability under setting [3] was found to be 0.737 ± 0.093 and the relative viability under setting [4] was found to be 0.8 ± 0.1.
